Abeta rescue – restores growth of yeast expressing A-beta42 peptide; yeast expressing A-beta42, growth rescue, OD600, 48 h; response scale: 0% DMSO, 100% iron-clioquinol control; Potency, µM (series often up to 46.1 µM), usual class: activators; hit rate 0.063% among 410,000; further: potency means the concentration at half of the fitted maximal effect; nearly all actives have a fitted effect of over 55% in size
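Growth rescue measured by 600 nm absorbance after 48 h yeast culture at 30 C with compound. Values normalized between DMSO and an equimolar ferric chloride plus clioquinol control.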
Glioma ERSR ind – inducers of ER stress response in human glioma cells; hit rate 0.02% among 420,000; U87-MG GRP78 promoter luciferase reporter, 16 h; Potency, µM, inactives show at the top dose activation, most hits filed as activators; further: potency means the concentration at half of the fitted maximal effect; series mostly up to about 76 µM; % of control where 0% means no effect; nearly all actives have a fitted effect of over 35% in size
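ERSR induction read as luciferase luminescence (Bright-Glo, 10 min at room temperature) in stably transfected human U87-MG glioma cells exposed to compounds for 16 h, using GRP78 as sensor.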
FUS suppressor – suppressors of FUS proteinopathy in yeast; S. cerevisiae FUS-expressing, growth rescue, OD600, 24 h; hit rate 0.24% among 390,000; Potency, µM (series often up to 76.6 µM), hits mostly activators; AID 1347120;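 further: potency means the concentration at half of the fitted maximal effect; plate controls were DMSO vehicle for no effect and reference control for full effect; nearly all actives have a fitted effect of over 55% in size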
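Yeast expressing FUS under galactose induction, OD 0.005 in 2% galactose medium; compounds in a dilution series, 24 h at 30C. Growth rescue by absorbance at 600 nm; CP55940 positive control, DMSO negative.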
aSyn rescue – inhibitors of alpha-synuclein toxicity in yeast; Yeast expressing alpha-synuclein, growth rescue, BacTiter-Glo, 24 h; Potency, µM (series often up to 46.1 µM), without a hit: at the top dose growth rescue (activation), usual class: activators; hit rate 0.14% among 370,000; further: potency means the concentration at half of the fitted maximal effect; % of control where 0% means no effect; nearly all actives have a fitted effect of over 65% in size
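Rescue of yeast growth: cells expressing toxic alpha-synuclein, induced in galactose at OD600 0.02, incubated with compound 24 h at 30 C. ATP luminescence quantified growth; inhibitors of toxicity appear as activators.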
MBNL1 CUG block – MBNL1-poly(CUG) RNA binding inhibition; Q9NR56; TR-FRET MBNL1-His/biotin-(CUG)12 binding, 665/545 ratio; Potency, µM (top dose mostly 57.5 µM), without a hit: top-dose activity change, negative = inhibition, hits mostly inhibitors; hit rate 0.036% among 280,000; AID 2675; active means well fitted inhibition curve with a large enough effect in the signal ratio, with a control signal flat, not every such curve was filed as active; inconclusive means small, poorly fitted or top-dose-only effect, or effect the other way, or a change in a side signal; inactive means no such curve, though single readings can be large or run the other way; the % refers to the signal ratio; further: potency means the concentration at half of the fitted maximal effect; on the % scale 0 is the no-effect control and ±100 the full control effect
Target sequence (Q9NR56 whole entry, looked up): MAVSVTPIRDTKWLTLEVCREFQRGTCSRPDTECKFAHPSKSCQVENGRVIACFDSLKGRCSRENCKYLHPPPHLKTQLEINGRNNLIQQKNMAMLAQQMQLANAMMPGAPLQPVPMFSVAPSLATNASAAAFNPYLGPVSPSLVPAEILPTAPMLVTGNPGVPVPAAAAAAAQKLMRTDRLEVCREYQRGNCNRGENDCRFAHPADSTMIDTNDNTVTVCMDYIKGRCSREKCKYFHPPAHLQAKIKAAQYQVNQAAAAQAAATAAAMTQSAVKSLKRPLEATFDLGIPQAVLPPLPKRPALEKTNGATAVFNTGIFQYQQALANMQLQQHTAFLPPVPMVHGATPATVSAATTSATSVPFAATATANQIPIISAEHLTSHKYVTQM
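TR-FRET readout: Ex 340 nm, 665/545 nm emission ratio, normalized to buffer-only (basal) and MBNL1-(CUG)12 controls. Complex of MBNL1-His with Biotin-(CUG)12, compounds 92 nM–58 uM, incubated 60 min at room temperature.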
TDP43 rescue – TDP-43 toxicity inhibition in yeast; Potency, µM (titrated, usually from 46.1 µM), without a hit: top-dose growth rescue (activation), hits mostly activators; TDP-43 expressing yeast growth rescue, BacTiter-Glo, 24 h; AID 652104; hit rate 1.8% among 410,000; further: potency means the concentration at half of the fitted maximal effect; % of control where 0% means no effect; nearly all actives have a fitted effect of over 50% in size
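Growth rescue of TDP-43-toxic yeast measured as ATP luminescence (BacTiter-Glo). Cells grown to mid-log in raffinose, induced in galactose at OD600=0.02, exposed to compound 24 hr at 30 deg C.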
MBNL1-CUG FRET – MBNL1-poly(CUG) RNA binding inhibition confirmed | TR-FRET MBNL1-His / biotin-(CUG)12 binding, 60 min | Potency, µM (doses to about 57.6 µM), inactives show at the highest dose activity change, negative = inhibition, actives largely listed as inhibitors | AID 493199 | shares compounds with MBNL1 CUG block | hit rate 50% among 140
MBNL1 AlphaScrn – MBNL1-CUG RNA binding inhibition, AlphaScreen validation | shares compounds with MBNL1 CUG block | AlphaScreen MBNL1-His / biotin-(CUG)12 binding | Potency, µM (series often up to 57.7 µM), without a hit: top-dose activity, negative = inhibition, hits mostly inhibitors | hit rate 30% among 140 | AID 493205
Menin-MLL HTRF – counter-screen for MBNL1-poly(CUG) RNA binding inhibitors; shares compounds with MBNL1 CUG block; His-Menin/biotin-MLL peptide TR-FRET counterscreen; Potency, µM (series often up to 57.6 µM), for the others: at the top dose activity, negative = inhibition, hits mostly inhibitors; hit rate 20% among 120; AID 651843
Numbers without * were called inactive. Compounds with a hit are over-represented: about 2% of the library has one in this group of screens. Unless noted, the call rests on the fitted dose curve; in most records, active means well fitted curve in the direction sought with a large enough effect; inconclusive means small, poorly fitted or top-dose-only effect, or another doubt; inactive means no such curve, though single readings can be large; an effect the other way counts as inactive or inconclusive.

Results for C[C@]12CCC3C(CCC4=CC(=O)CC[C@@H]43)C1CCC2O (some centres undefined) ?
Glioma ERSR ind: -3%

Results for CCn1nc(-c2ccccc2)nc2c(=O)n(C)c(=O)nc1-2 ?
Abeta rescue: inactive; Glioma ERSR ind: -17%; FUS suppressor: inactive; aSyn rescue: -76%; MBNL1 CUG block: inconclusive; TDP43 rescue: inconclusive; MBNL1-CUG FRET: 0.52µM*; MBNL1 AlphaScrn: 0.26µM*; Menin-MLL HTRF: 86%

Results for CCCCN1C(=O)NC(=O)C2(Cc3c(nc4ccccn4c3=O)N3CCc4ccccc4C32)C1=O (centres undefined) ?
Abeta rescue: inactive; Glioma ERSR ind: -5%; FUS suppressor: inactive; aSyn rescue: 14%; MBNL1 CUG block: 8%; TDP43 rescue: inconclusive

What do the screens show for `CCOC(=O)N1CCC(NC(=O)CCc2nc(C3=CCN(C)CC3)no2)CC1`?
Abeta rescue: inactive; Glioma ERSR ind: -4%; FUS suppressor: inactive; aSyn rescue: 1%; MBNL1 CUG block: 10µM*; TDP43 rescue: -23%; MBNL1-CUG FRET: 8.2µM*; MBNL1 AlphaScrn: 3.7µM*; Menin-MLL HTRF: inconclusive

How did CN(C)c1ccc(/C=C/C=C2/C(=O)NC(=O)N(c3ccccc3)C2=O)cc1 do in these assays?
Abeta rescue: inactive; Glioma ERSR ind: inconclusive; FUS suppressor: 5.6µM*; aSyn rescue: -44%; MBNL1 CUG block: 18%; TDP43 rescue: -56%

How did O=C1c2ccccc2C(=O)C1C(=O)C(c1ccccc1)c1ccccc1 do in these assays?
Glioma ERSR ind: -2%; MBNL1-CUG FRET: inconclusive; MBNL1 AlphaScrn: inconclusive; Menin-MLL HTRF: -26%

What do the screens show for `Clc1ccc2c(c1)C(c1ccccc1Cl)=NCc1nnc(Br)n1-2`?
Abeta rescue: inactive; Glioma ERSR ind: 3%; FUS suppressor: inactive; aSyn rescue: 15%; MBNL1 CUG block: 25µM*; TDP43 rescue: 9%; MBNL1-CUG FRET: 17%; MBNL1 AlphaScrn: -6%; Menin-MLL HTRF: 4%

How did C=C(CC1CC(O)[C@]2(C)OC3CC4OC5C[C@]6(C)O[C@]7(C)CCC8OC9C[C@]%10(C)OC%11C(C)=CC(=O)OC%11CC%10OC9C[C@@H](C)C8OC7CC6O[C@]5(C)C/C=C\C4OC3CC2O1)C(=O)O (some centres undefined) do in these assays?
Abeta rescue: inactive; Glioma ERSR ind: -4%; FUS suppressor: inconclusive; aSyn rescue: 8%; MBNL1 CUG block: -7%; TDP43 rescue: inconclusive

How did COC(=O)[C@]1(C)CC[C@@]2(C)CC[C@@]3(C)C4=CC=C5C(=CC(=O)C(O)=C5C)[C@@]4(C)CC[C@@]3(C)C2C1 (some centres undefined) do in these assays?
Glioma ERSR ind: -13%

Screening data as filed in PubChem.
